Assay outcomes: PubChem BioAssay, several laboratories
The list is not random: actives were taken first. Their share in the collection is about 3.2%.
Mcl1-Bid inh = disrupts binding of human Mcl-1 to Bid peptide. Q07820. TR-FRET Mcl-1/Bid-Dy647 peptide binding, 1536-well. inhibition, % at 21.7 µM. 220,000 compounds, 0.97% hits. AID 1021;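 active = compounds that cut the binding signal by more than half at the single screening dose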;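 also: His-tagged Mcl-1 with europium anti-His antibody binding Bid BH3 peptide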
Target sequence (Q07820 whole entry, looked up): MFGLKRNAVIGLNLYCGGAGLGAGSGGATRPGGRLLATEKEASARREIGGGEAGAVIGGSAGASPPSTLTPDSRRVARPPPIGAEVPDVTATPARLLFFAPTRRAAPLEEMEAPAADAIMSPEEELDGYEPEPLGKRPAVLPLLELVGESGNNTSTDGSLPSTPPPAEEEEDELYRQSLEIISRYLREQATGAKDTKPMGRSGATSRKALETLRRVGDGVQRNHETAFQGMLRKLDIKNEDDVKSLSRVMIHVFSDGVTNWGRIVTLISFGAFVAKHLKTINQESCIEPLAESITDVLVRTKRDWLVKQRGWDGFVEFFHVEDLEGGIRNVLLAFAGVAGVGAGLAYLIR
14-3-3 Bad inh = disrupts binding of bovine 14-3-3 zeta to phospho-Bad peptide | P63103 | TR-FRET 14-3-3zeta/Dy647-pBad peptide displacement, 1 h | inhibition, % at 21.7 µM | 220,000 compounds, 0.71% hits;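 active = inhibition above about 70%, limit read from the data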
Target sequence (P63103 whole entry, looked up): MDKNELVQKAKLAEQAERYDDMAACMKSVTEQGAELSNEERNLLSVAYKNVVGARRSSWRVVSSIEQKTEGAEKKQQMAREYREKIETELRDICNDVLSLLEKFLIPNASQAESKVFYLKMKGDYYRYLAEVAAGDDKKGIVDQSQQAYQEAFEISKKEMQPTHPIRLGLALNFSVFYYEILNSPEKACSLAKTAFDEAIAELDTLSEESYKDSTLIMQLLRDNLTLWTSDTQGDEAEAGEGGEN
p47phox inh = blocks human p47phox regulatory protein of NADPH oxidases; P14598; p47phox/p22phox peptide binding, fluorescence polarization, 2 h; inhibition, % at 24.7 µM; 220,000 compounds, 0.53% hits; AID 1274;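 active = inhibition above about 30%, limit read from the data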
Mcl-1 Bim block = inhibitors of Bim-Mcl-1 interaction, human; Q07820; 190,000 compounds, 0.1% hits; inhibition, % at 10 µM; Bead-based flow cytometry, Bim peptide-Mcl-1 binding; in the data active = inhibition above about 40%
Mcl1 Noxa PPI = disrupts binding of human Mcl-1 to Noxa peptide; AID 1022; 220,000 compounds, 1.5% hits; TR-FRET Mcl-1/Noxa peptide binding, 2 h; inhibition, % at 21.7 µM;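 active = compounds that cut the protein-peptide binding signal by more than 50% relative to plate controls in a single-dose test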;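 also: His-tagged Mcl-1 with rhodamine Noxa BH3 peptide and terbium anti-His antibody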
Numbers stand for hits; i = inactive; nt = no result given; ! = not confirmed by another sample; [ ] = remark or other dose.

SMILES	Mcl1-Bid inh	14-3-3 Bad inh	p47phox inh	Mcl-1 Bim block	Mcl1 Noxa PPI
COc1cccc2c1c(NC(=O)Nc1ccc(F)cc1F)nn2C	67	i	i	nt	i
Clc1cncc(Cl)c1NNc1c2ccccc2nc2ccccc12	i	i	i	i	57.6
Oc1ccc(N=Nc2cccc(C(F)(F)F)c2)cc1C=Nc1ccc(N2CCOCC2)cc1	i	i	i	i	69
CCS(=O)(=O)Nc1cc(-c2nc3cccnc3s2)ccc1C	i	i	i	i	i
COCC(=O)Nc1ccc(N(C)C)cc1	i	i	i	i	i
CN(C)CCCNS(=O)(=O)c1ccc(N2CCC(c3ccc(Cl)cc3)=N2)cc1	i	i	41	i	i
Cc1ccnc(NC(=O)c2cccs2)c1	i	85.9	i	i	i
Cc1ccc(NC(=O)CCCN2C(=O)/C(=C/C=C/c3ccccc3)SC2=S)cc1	i	i	i	i	i
CCSc1nc(C)nc2sc(C)c(C)c12	i	i	i	nt	i
C=CCn1c(NS(=O)(=O)c2ccccc2)c(S(=O)(=O)c2ccc(C)cc2)c2nc3ccccc3nc21	i	i	i	i	i
CCOC(=O)c1cnc(SCCN2CCOCC2)nc1N	i	i	i	i	i
N#Cc1cnn(-c2cccc(Cl)c2)c1-n1cccc1	i	i	i	nt	i
COc1ccc2cc(OC)c(C(=O)N3CCOCC3)cc2c1	i	i	37	i	i
CC1(C)CC(NC(=O)C(Cl)(Cl)Cl)CC(C)(C)N1	i	i	i	i	i
CN(C)c1ccc(N=C/C=C2\N(C)c3ccccc3C2(C)C)cc1	i	i	i	i	70.8
O=C(Nc1ccc(Cl)cc1)c1cc2c(cc1O)[nH]c1ccccc12	i	i	i	nt	61.5
O=C(CN1C(=O)NC2(CCc3ccccc3C2)C1=O)Nc1ccc(F)cc1 (centres undefined)	88	i	i	i	i
CN(C)c1oc(-c2ccccc2Cl)nc1P(=O)(c1ccccc1)c1ccccc1	i	i	i	i	64
CC(/C=C/c1ccco1)=N/NC(=O)Cc1cccs1	i	i	i	i	87
Cc1ccccc1CN1CCN(S(=O)(=O)c2ccc(F)cc2)CC1	60	i	i	i	i
COc1ccc(NC(=O)Nc2nc(C)cc(C)n2)c(OC)c1	i	i	i	nt	i
CCCN(CCC)CCNc1c(N2CCN(C(=O)OCC)CC2)c(=O)c1=O	i	i	i	i	64
Oc1ccc(C=Nc2ccc(N3CCOCC3)cc2)c(O)c1	i	i	i	i	i
COc1ccc(CN2CCN(S(=O)(=O)c3ccccc3)CC2)cc1Br	64	i	i	i	i
Nc1nnc(-c2cc3c(ccc4ccccc43)oc2=O)s1	i	i	i	i	i
SMILES	Mcl1-Bid inh	14-3-3 Bad inh	p47phox inh	Mcl-1 Bim block	Mcl1 Noxa PPI
COC(=O)c1sc(N2C(=O)c3oc4ccccc4c(=O)c3C2c2cccc(O)c2)nc1C (centres undefined)	58	i	i	nt	i
O=C(CSc1nc2ccccc2c(=O)n1-c1ccccc1)N1CCCc2ccccc21	i	i	i	i	i
CCCCNC(=O)c1cc2cc(CC)ccc2[nH]1	i	i	i	nt	i
CCOC(=O)NC(=O)/C(C#N)=C/c1ccc(N(C)C)cc1	81.9	i	i	nt	i
CCCCn1c(CCC(=O)O)nc2cc(S(=O)(=O)N(CC)CC)ccc21	i	i	i	nt	i
O=c1c(Oc2ccccc2F)coc2cc(OCc3cnn(-c4ccccc4)c3)ccc12	i	i	i	i	i
Cc1ccc(NC(=O)CN2C(=O)S/C(=C/c3ccc(-c4cccc(C(=O)O)c4)o3)C2=O)cc1	i	88	i	i	83
Cn1nc(C(=O)OCC(=O)Nc2cccc(S(=O)(=O)N3CCCC3)c2)c2ccccc2c1=O	i	i	i	nt	i
COc1cc(-c2nc(-c3ccc4c(c3)-c3ccccc3S4(=O)=O)c(-c3ccccc3)[nH]2)cc(OC)c1O	i	i	i	i	58
Cc1ccc(/C=N/n2c(-c3cccs3)n[nH]c2=S)cc1	i	i	i	i	i
COc1ccc(-c2nn(C)c(=O)c3ccccc23)cc1CNC(=O)NC1CCCCC1	62.1	i	i	i	i
C/C(CC(=O)Nc1cccc(C(F)(F)F)c1)=N\NC(=O)C1CCCCC1	i	i	i	i	i
CCC1(C)NC(=O)N(CC(=O)Nc2sc3c(c2C(=O)OC)CCCCC3)C1=O (centres undefined)	i	i	i	i	i
C#CCn1c(=NC(=O)CN2C(=O)CCC2=O)sc2cc(S(N)(=O)=O)ccc21	i	i	i	i	i
COc1ccc(-c2ncc3ccccn23)cc1OC	51	i	i	i	i
c1ccc2c(c1)[nH]c1c3ccccc3sc21	i	i	i	nt	i
N[C@@H](Cc1cc(I)c(Oc2ccc(O)c(I)c2)c(I)c1)C(=O)O	66.2!	i	i	i	105.2!
c1ccc2c(c1)N1CCCN=C1N2CCN1CCCCC1	i	i	i	i	i
COc1ccc(OC)c(NC(=O)C(C)Oc2ccc(Br)cc2)c1 (centres undefined)	i	i	i	i	i
O=C1N/C(=N/Nc2ccccc2)S/C1=C\c1ccccc1	i	i	i	i	97
Cc1cc(C)n(C(=O)/C(C#N)=N/Nc2cc(Cl)cc(Cl)c2)n1	i	i	i	i	i
CCOC(=O)COc1ccc2ccccc2c1/C=C/[N+](=O)[O-]	i	i	i	i	i
Cc1ccc(NC2=NCCC2)cc1Cl	i	i	i	i	i
COc1ccc(-c2csc(NC(=O)C3CC(=O)N(Cc4ccco4)C3)n2)cc1 (centres undefined)	i	i	i	i	i
COc1ccc2c(c1)c1ccc3c(c1n2C)C(=O)C=CC3=O	i	i	i	nt	102
Clc1ccc2c(N/N=C/c3cccc(Br)c3)ccnc2c1	60	i	i	i	i
Fc1cccc(F)c1/C=C/c1ccc2ccccc2n1	i	i	i	i	i
COCCCNCCCOc1ccc(Cl)cc1Br	i	73.9	i	i	i
